# High-throughput results as filed in PubChem.
# ERa coact inh: blocks coactivator binding to human estrogen receptor alpha; inhibition, % at 25.6 µM; TR-FRET ER-alpha LBD / SRC-1 peptide, estradiol-bound; P03372; 86,000 compounds, 1.7% hits; in the data active means inhibition above about 50%;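 further: 0% = receptor plus peptide control and 100% = peptide only without receptor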
# Target sequence (P03372 whole entry, looked up, the tested form may be a part): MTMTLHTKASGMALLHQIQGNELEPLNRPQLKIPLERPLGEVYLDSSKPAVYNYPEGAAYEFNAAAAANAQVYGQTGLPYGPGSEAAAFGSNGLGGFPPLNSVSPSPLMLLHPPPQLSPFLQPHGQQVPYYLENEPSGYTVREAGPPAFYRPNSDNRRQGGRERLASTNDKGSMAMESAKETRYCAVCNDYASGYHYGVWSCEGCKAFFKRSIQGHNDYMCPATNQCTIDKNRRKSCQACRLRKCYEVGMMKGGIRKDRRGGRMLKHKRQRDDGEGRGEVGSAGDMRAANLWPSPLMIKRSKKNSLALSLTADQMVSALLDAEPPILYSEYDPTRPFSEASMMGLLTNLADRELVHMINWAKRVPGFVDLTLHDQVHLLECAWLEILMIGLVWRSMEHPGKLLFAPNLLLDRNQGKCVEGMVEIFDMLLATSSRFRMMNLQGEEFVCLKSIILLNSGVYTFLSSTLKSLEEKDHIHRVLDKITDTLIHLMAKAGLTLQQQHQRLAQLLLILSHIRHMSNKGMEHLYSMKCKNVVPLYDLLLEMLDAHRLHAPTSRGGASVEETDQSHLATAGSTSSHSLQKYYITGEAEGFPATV
# ERa SRC1 pot: enhances coactivator binding to human estrogen receptor alpha | TR-FRET ERalpha-LBD/SRC-Cy5 coactivator binding, 2 h; 100 = basal binding, no effect | coactivator binding (% of control), % at 25.6 µM | 86,000 compounds, 1.3% hits; in the data active means activity above about 200%;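 further: binding measured in presence of low estradiol as agonist stimulus; 0% = peptide alone without receptor and 100% = receptor with peptide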
# Calb biofilm kill: kills Candida albicans biofilms; C. albicans biofilm + clotrimazole, Alamar Blue; inhibition, % at 6 µM; 85,000 compounds, 0.14% hits; AID 834;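 active means inhibition above 20%; inactive means inhibition below 20%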;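 further: preformed 24 hr biofilms exposed to compound for 48 hr; 0% = biofilm without compound and 100% = blank killed by clotrimazole plus chlorhexidine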
# ERb SRC1 inh: ER-beta (human) coactivator binding inhibition; TR-FRET ER-beta LBD / SRC1-Cy5 peptide binding; receptor agonist-loaded with 1 µM estradiol; inhibition, % at 25.6 µM; 86,000 compounds, 1.3% hits;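 active means compounds whose percent inhibition of the receptor-coactivator binding signal exceeds about 50% in the single-dose screen, limit read from the data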;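 further: 0% = receptor plus peptide wells without compound and 100% = peptide-only wells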
# Smad3 inh: blocks human Smad3 binding to FoxH1 peptide. P84022. TR-FRET Smad3/Dy647-FoxH1 peptide binding, europium anti-His. inhibition, % at 25 µM. 88,000 compounds, 0.29% hits. AID 630;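 active means compounds that reduce the energy-transfer binding signal between the protein and its labelled peptide by more than half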;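 further: 0% = Smad3 plus labelled peptide maximal FRET and 100% = peptide-only background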
# HePTP inhibitor: blocks human HePTP tyrosine phosphatase; AID 521; P35236; 110,000 compounds, 0.64% hits; recombinant HePTP phosphatase activity, OD absorbance; inhibition, % at 20 µM; in the data active means inhibition above about 50%;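 further: plate controls were vehicle for no effect and reference inhibitor for full effect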
# * hit, by the source's call; . = not tested or not shown; [ ] = remark or other dose. A selection: hits, their analogues and other compounds. The true share with any hit is near 2.9%.
SMILES,ERa coact inh,ERa SRC1 pot,Calb biofilm kill,ERb SRC1 inh,Smad3 inh,HePTP inhibitor
Cc1ccc(C)n1-c1cccc(C(=O)O)c1,0,328*,6,25,1,.
CCOC(=O)c1ccc(N2C(=O)c3n[nH]c(C)c3C2c2ccc(OC)cc2)cc1 (stereo not drawn),99*[fluorescence artefact?],110,6,-7,8,4
COc1ccc(CCNC(=S)Nc2cccc(C(F)(F)F)c2)cc1OC,.,.,.,.,.,2
Cc1noc(C)c1COc1ccc(C(=O)OCC(=O)N2c3ccccc3NC(=O)C2(C)C)cc1,73*,54,-4,68*,-14,.
CC(C)CN1C(=O)c2ccc(C(=O)Nc3ccc(Br)cc3C(=O)O)cc2C1=O,.,.,.,.,.,-1
CCn1c(SCC(=O)N2CCOCC2)nc2oc3c(Cl)cc(Cl)cc3c(=O)c2c1=O,65*[fluorescence artefact?],64,3,52*,3,.
O=C(NCCCCNC(=O)c1ccc(Cl)s1)c1ccc(Cl)s1,4,155,9,7,1,.
O=C(O)c1ccc2c(c1)C(=O)N(c1cc(C(=O)c3ccccc3C(=O)O)ccc1Cl)C2=O,.,.,.,.,.,8
COc1cccc(C2NC(=O)NC(C)=C2C(=O)OCCOc2ccccc2)c1OC (stereo not drawn),.,.,.,.,.,-2
Cc1ccc(NNC(=O)C(O)(c2ccccc2)c2ccccc2)c(Br)c1,.,.,.,.,.,6
Cc1ccc(CNC(=O)c2cc3c(=O)n(C)c4ccccc4c3n2C)cc1,39,291*[fluorescence artefact?],11,42,12,.
Cc1ccc(/C=C2/SC(=O)N(CN3CCCCC3)C2=O)cc1,.,.,.,.,.,-6
O=S(=O)(Nc1ccc(N2CCOCC2)cc1)c1cccs1,97*[fluorescence artefact?],6,3,76*[fluorescence artefact?],13,2
O=C(Nc1cccc(NC(=O)c2ccc(Br)o2)n1)c1ccc(Br)o1,30,258*[fluorescence artefact?],8,22,-50,10
O=C(O)CCN1C(=O)/C(=C/c2cn(-c3ccccc3)nc2-c2cccc([N+](=O)[O-])c2)SC1=S,.,.,.,.,.,6
O=C(O)CCCCCN1C(=O)C(=O)/C(=C(/O)c2ccccc2)C1c1ccc([N+](=O)[O-])cc1 (stereo not drawn),.,.,.,.,.,-19
O=C(N/N=C/c1ccccc1O)c1cnccn1,.,.,.,.,.,104*
COc1ccccc1C(=O)Nc1nnc(-c2ccco2)s1,12,242*,5,14,-4,-10
COc1ccc(OC)c(S(=O)(=O)N2CCCc3ccccc32)c1,-3,106,5,1,-8,6
CCCNC(=O)c1c(-c2ccccc2)noc1C,.,.,.,.,.,-1
Cc1ccc(-c2cc(C(=O)Nc3ccccc3C)c3ccccc3n2)o1,78*[fluorescence artefact?],66,5,56*[fluorescence artefact?],10,.
Cn1cnc([N+](=O)[O-])c1[Se]c1nc(N)nc2c1ncn2[C@H]1O[C@@H](CO)[C@H](O)[C@H]1O,.,.,.,.,75*,.
COC(=O)c1ccc(CSc2ncnc3ccccc23)o1,-6,116,2,-10,2,-2
Cc1ccc(-n2nc3c(c2NC(=O)c2cccs2)CSC3)cc1,12,154,-5,6,9,5
O=C(NC(NC(=S)Nc1ccc(Cl)cc1Cl)C(Cl)(Cl)Cl)c1ccccc1F (stereo not drawn),.,.,.,.,.,4
SMILES,ERa coact inh,ERa SRC1 pot,Calb biofilm kill,ERb SRC1 inh,Smad3 inh,HePTP inhibitor
Cc1cc(C)c2nc3s/c(=C\c4ccc(-c5ccc(Cl)c(C(=O)O)c5)o4)c(=O)n3c2c1,.,.,.,.,.,90*
Cc1ccc(-n2c(SCc3cc(=O)n4ccsc4n3)nnc2-c2cccnc2)c(C)c1,75*[fluorescence artefact?],120,3,62*,15,-4
Cc1[nH]n(-c2ccc([N+](=O)[O-])cc2)c(=O)c1C=NCc1ccc(Cl)cc1,.,.,.,.,.,1
CC(C)c1ccc(-c2c(C#N)c(N)nc(SCC(=O)N3CCCCC3)c2C#N)cc1,50*[fluorescence artefact?],186,-2,43,-7,.
C=CCn1c(SCC(=O)Nc2ccc3c(c2)OCO3)nc2ccccc2c1=O,-1,105,0,98*[fluorescence artefact?],6,7
COc1ccc2nc(SCc3cccnc3)c(C#N)cc2c1,2,202*[fluorescence artefact?],10,1,-1,.
CC(C)(C)C1CCc2onc(C(=O)NC3CCCC3)c2C1 (stereo not drawn),-13,122,8,-10,-5,3
CC(=O)C1=C(O)C=C(c2ccco2)CC1c1ccco1 (stereo not drawn),17,86,0,50*[fluorescence artefact?],-3,-2
O=C(Nc1ccc([N+](=O)[O-])cc1)/C(=C/c1cccc([N+](=O)[O-])c1)NC(=O)C1CCCCC1,3,88,13,31,-75,.
c1ccc(-n2ncc3c2ncn2nc(-c4ccco4)nc32)cc1,45,315*[fluorescence artefact?],5,49,33,-3
COc1ccc(N(C(C)C(=O)Nc2cc(C)cc(C)c2)S(C)(=O)=O)cc1 (stereo not drawn),.,.,.,.,.,10
COc1ccc(C(=O)COc2ccccc2N2C(=O)C3C4C=CC(C4)C3C2=O)cc1 (stereo not drawn),51*[fluorescence artefact?],59,6,2,9,.
O=C1/C(=C/Nc2ccccc2NS(=O)(=O)c2ccc([N+](=O)[O-])cc2)CCc2ccccc21,.,.,.,.,.,-7
O=c1[nH]c(CN2CCN(c3ccccc3Cl)CC2)nc2ccsc12,-6,104,-2,1,8,5
CCOC(=O)c1ccc(-n2c(C)nc3c(cnn3-c3ccc(Cl)cc3)c2=O)cc1,-7,95,34*,-3,7,.
CCC(NC(=O)c1ccccc1NC(=O)c1ccc(OC)cc1)C(=O)O (stereo not drawn),.,.,.,.,.,-6
O=C(Nc1ccccc1N1CCOCC1)c1ccc2c(c1)C(=O)N(Cc1ccncc1)C2=O,63*[fluorescence artefact?],15,1,39,1,8
NC(=O)c1c(NC(=O)COC(=O)CSc2nnc(-c3ccc(Cl)cc3)o2)sc2c1CCC2,58*[fluorescence artefact?],41,9,46,11,2
CCN(CC)c1ccc(NC(=O)c2cnn(CC)c2)cc1,38,38,12,78*[fluorescence artefact?],-10,.
O=C(COc1ccccc1[N+](=O)[O-])Nc1ccc(-c2nc3ccccc3o2)cc1,.,.,.,.,.,13
Cc1ccc(-c2n[nH]c(=S)n2/N=C/C=C/c2ccccc2[N+](=O)[O-])cc1,53*[fluorescence artefact?],323*,-1,47,23,.
CC/C(=C/C(=O)c1ccncc1)Nc1cccc(O)c1,.,.,.,.,.,8
O=C(NCc1ccco1)c1cccc2ccccc12,-1,60,-1,-5,3,-8
Cc1nn(-c2ccc(S(=O)(=O)O)cc2)c(O)c1N=Nc1ccc(-c2ccc(N=Nc3ccc4c(S(=O)(=O)O)cc(S(=O)(=O)O)c(N)c4c3O)c(O)c2)cc1O.[Cu].[Cu],.,.,.,.,101*,.
Cn1c(=O)c2c(ncn2CCCc2ccccc2)n(C)c1=O,-20,222*,3,-17,-8,-4
COC(=O)CSc1nnc2n1C(C)(C)Cc1ccccc1-2,-14,116,6,-26,4,8
COc1cc(NC(=O)c2ccc(Cl)c(Cl)c2)c(OC)cc1NC(C)=O,.,.,.,.,.,-1
O=C(NCc1ccco1)c1nn2c(C(F)(F)F)cc(-c3cccs3)nc2c1Br,59*,157,-1,44,0,.
